From PubChem BioAssay (NCI)
About 83,000 compounds went through this panel and 20% of them were active in at least one assay; those are over-represented in the sample as a whole.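 The endpoint reported here, percent growth, reads 100 for growth as untreated, 0 for no net growth and -100 for all cells dead.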 The source made the active and inactive calls. The calls were made as follows: active = growth percent below 10; inactive = the rest.

Experiments:
Test in all cases: NCI-60 one-dose screen, 48 h (100 = growth as untreated, 0 = no growth, -100 = all killed)
Conditions in all cases: 10 µM unless noted
HT29 colon = tested on: HT29 colon
SNB-75 CNS = tested on: SNB-75 CNS
SNB-19 CNS = tested on: SNB-19 CNS
U251 CNS = tested on: U251 CNS
PC-3 prostate = tested on: PC-3 prostate
SK-MEL-5 melanoma = tested on: SK-MEL-5 melanoma
UACC-62 melanoma = tested on: UACC-62 melanoma
SK-MEL-2 melanoma = tested on: SK-MEL-2 melanoma
EKVX NSCLC = tested on: EKVX NSCLC
SN12C renal = tested on: SN12C renal
UO-31 renal = tested on: UO-31 renal
TK-10 renal = tested on: TK-10 renal
ACHN renal = tested on: ACHN renal
CAKI-1 renal = tested on: CAKI-1 renal
A498 renal = tested on: A498 renal
CCRF-CEM leukemia = tested on: CCRF-CEM leukemia
MOLT-4 leukemia = tested on: MOLT-4 leukemia
SR leukemia = tested on: SR leukemia
LOX IMVI melanoma = tested on: LOX IMVI melanoma
SK-MEL-28 melanoma = tested on: SK-MEL-28 melanoma

Measured: growth

COc1ccc(COC(C)=O)cc1
inactive: HT29 colon 113% | SNB-75 CNS 114% | SNB-19 CNS 114% | U251 CNS 107% | PC-3 prostate 95.3% | SK-MEL-5 melanoma 108% | UACC-62 melanoma 111% | SK-MEL-2 melanoma 113% | EKVX NSCLC 113% | SN12C renal 124% | UO-31 renal 97.2% | TK-10 renal 126% | ACHN renal 99.1% | CAKI-1 renal 105% | A498 renal 88.7% | CCRF-CEM leukemia 86.4% | MOLT-4 leukemia 107% | SR leukemia 112%

NC(N)=N/N=C(/c1ccccc1)c1ccc(Cl)cc1
inactive: HT29 colon 25.6% | SNB-75 CNS 56.1% | SNB-19 CNS 63.8% | U251 CNS 70.8% | PC-3 prostate 72.8% | SK-MEL-5 melanoma 56.8% | LOX IMVI melanoma 74.4% | SK-MEL-28 melanoma 53.9% | SK-MEL-2 melanoma 118% | EKVX NSCLC 60.6% | SN12C renal 68.9% | UO-31 renal 95.4% | TK-10 renal 94.1% | ACHN renal 104% | A498 renal 56.5% | CCRF-CEM leukemia 125% | MOLT-4 leukemia 125% | SR leukemia 50.3%
active: CAKI-1 renal -17.2%

Cc1cc(C(C)(C)C)cc(C)c1CC1=NCCN1
inactive: HT29 colon 105% | SNB-75 CNS 97% | SNB-19 CNS 106% | U251 CNS 106% | PC-3 prostate 91% | SK-MEL-5 melanoma 96.7% | LOX IMVI melanoma 95% | SK-MEL-28 melanoma 116% | SK-MEL-2 melanoma 113% | EKVX NSCLC 89% | SN12C renal 111% | UO-31 renal 93% | TK-10 renal 113% | ACHN renal 92.8% | CAKI-1 renal 85.4% | A498 renal 117% | CCRF-CEM leukemia 103% | MOLT-4 leukemia 93.5% | SR leukemia 94.3%

CC1SC(c2c(Cl)cccc2Cl)N(NC(=O)c2[nH]c3ccc(F)cc3c2-c2ccccc2)C1=O (stereo unspecified)
active: SNB-75 CNS -53% | UO-31 renal -17.6%
inactive: HT29 colon 34.8% | SNB-19 CNS 37.4% | U251 CNS 10.7% | PC-3 prostate 32.2% | SK-MEL-5 melanoma 54.6% | UACC-62 melanoma 74.8% | SK-MEL-28 melanoma 71.2% | SK-MEL-2 melanoma 72% | EKVX NSCLC 41.8% | SN12C renal 33.9% | TK-10 renal 21.6% | ACHN renal 34.4% | CCRF-CEM leukemia 56.1% | MOLT-4 leukemia 69.1% | SR leukemia 54.8%

Cc1cc(C)c(OC(=O)CSc2nc3ccccc3c(=O)n2CCc2ccccc2)cc1C
inactive: HT29 colon 99.5% | SNB-75 CNS 88.1% | SNB-19 CNS 103% | U251 CNS 74.1% | PC-3 prostate 66% | SK-MEL-5 melanoma 108% | UACC-62 melanoma 77% | SK-MEL-28 melanoma 111% | SK-MEL-2 melanoma 112% | EKVX NSCLC 64.4% | UO-31 renal 63.6% | TK-10 renal 124% | ACHN renal 92% | CAKI-1 renal 72.6% | A498 renal 94.5%

O=C(/C=C/c1cccnc1)NCCCCC1CCCN(C(=O)c2ccccc2)C1 (stereo unspecified)
active: CAKI-1 renal -15.7%
inactive: HT29 colon 32.8% | SNB-75 CNS 87.7% | SNB-19 CNS 53.3% | U251 CNS 43.1% | PC-3 prostate 47.5% | SK-MEL-5 melanoma 61.7% | UACC-62 melanoma 87.5% | SK-MEL-28 melanoma 73.1% | SK-MEL-2 melanoma 15.3% | EKVX NSCLC 106% | SN12C renal 38.3% | UO-31 renal 39.9% | TK-10 renal 103% | ACHN renal 73.7% | A498 renal 101% | CCRF-CEM leukemia 41.5% | MOLT-4 leukemia 43.8% | SR leukemia 33%

COc1ccc(-n2nc3c(c2-c2ccc(OC)c(OC)c2)-c2oncc2CC3)cc1
inactive: HT29 colon 80% | SNB-75 CNS 94.2% | SNB-19 CNS 96.9% | U251 CNS 85.3% | PC-3 prostate 88.3% | SK-MEL-5 melanoma 81.8% | LOX IMVI melanoma 58.1% | SK-MEL-28 melanoma 75.1% | SK-MEL-2 melanoma 92.8% | EKVX NSCLC 92.6% | SN12C renal 88.4% | UO-31 renal 79.1% | TK-10 renal 103% | ACHN renal 55.7% | CAKI-1 renal 80.6% | A498 renal 83.5% | CCRF-CEM leukemia 50.4% | MOLT-4 leukemia 72.6%

CC(=O)c1ccc2c3c(n(C)c2c1)CCCC3
inactive: HT29 colon 92.6% | SNB-75 CNS 92.1% | SNB-19 CNS 99.6% | U251 CNS 102% | PC-3 prostate 100% | SK-MEL-5 melanoma 102% | UACC-62 melanoma 96.5% | SK-MEL-28 melanoma 96.5% | SK-MEL-2 melanoma 104% | EKVX NSCLC 88.3% | SN12C renal 97.2% | UO-31 renal 112% | TK-10 renal 85.4% | ACHN renal 105% | CAKI-1 renal 102% | CCRF-CEM leukemia 86.6% | MOLT-4 leukemia 76.5% | SR leukemia 92.1%
active: A498 renal -76.1%

CC/C(=C\c1ccc(N(C)C)cc1)c1ccncc1
inactive: HT29 colon 14.6% | SNB-75 CNS 39.2% | SNB-19 CNS 64.5% | U251 CNS 29.3% | PC-3 prostate 65.4% | SK-MEL-5 melanoma 32.5% | UACC-62 melanoma 44% | LOX IMVI melanoma 41.5% | SK-MEL-2 melanoma 49.9% | EKVX NSCLC 63.5% | UO-31 renal 57.6% | TK-10 renal 73.6% | ACHN renal 59.4% | CAKI-1 renal 43.4% | MOLT-4 leukemia 38.7% | SR leukemia 22.8%

CN(C)c1nc(-c2ccco2)n2nc(-c3ccco3)cc2n1
inactive: HT29 colon 96.9% | SNB-75 CNS 81.8% | SNB-19 CNS 98.9% | U251 CNS 88.9% | PC-3 prostate 84.4% | SK-MEL-5 melanoma 81.8% | UACC-62 melanoma 82.2% | LOX IMVI melanoma 75.8% | SK-MEL-2 melanoma 122% | EKVX NSCLC 77% | SN12C renal 93.4% | UO-31 renal 40.5% | ACHN renal 96.5% | CAKI-1 renal 90.7% | A498 renal 79.9% | CCRF-CEM leukemia 93% | MOLT-4 leukemia 97.3% | SR leukemia 73.8%

CSc1ccc2c(c1)N(CCC1CCCCN1C)c1ccccc1S2 (stereo unspecified)
inactive: HT29 colon 21.6% | SNB-75 CNS 34.5% | SNB-19 CNS 75.3% | U251 CNS 34.3% | PC-3 prostate 34.1% | SK-MEL-5 melanoma 23.7% | LOX IMVI melanoma 23.5% | SK-MEL-28 melanoma 81.7% | SK-MEL-2 melanoma 88.6% | EKVX NSCLC 67.5% | SN12C renal 48% | UO-31 renal 28.2% | TK-10 renal 66.4% | ACHN renal 25.8% | CAKI-1 renal 32.9% | A498 renal 84% | CCRF-CEM leukemia 35.3% | MOLT-4 leukemia 40.5% | SR leukemia 14.2%

NNC(=O)C1CC2c3ccccc3C1c1ccccc12 (stereo unspecified)
inactive: HT29 colon 104% | SNB-75 CNS 90.8% | SNB-19 CNS 107% | U251 CNS 110% | PC-3 prostate 98.5% | SK-MEL-5 melanoma 110% | UACC-62 melanoma 97.1% | SK-MEL-28 melanoma 108% | SK-MEL-2 melanoma 109% | EKVX NSCLC 115% | SN12C renal 97.8% | UO-31 renal 93.8% | TK-10 renal 97.5% | ACHN renal 117% | CAKI-1 renal 103% | A498 renal 129% | CCRF-CEM leukemia 82.8% | MOLT-4 leukemia 105% | SR leukemia 89%

O=C(C(=O)N1CCOCC1)c1ccc(OC2OC(CO)C(O)C(O)C2O)cc1 (stereo unspecified)
inactive: HT29 colon 100% | SNB-75 CNS 89.5% | SNB-19 CNS 102% | U251 CNS 105% | PC-3 prostate 110% | SK-MEL-5 melanoma 108% | UACC-62 melanoma 103% | SK-MEL-28 melanoma 105% | SK-MEL-2 melanoma 96.2% | EKVX NSCLC 104% | SN12C renal 106% | UO-31 renal 102% | TK-10 renal 101% | ACHN renal 97.9% | CAKI-1 renal 98.5% | A498 renal 104% | CCRF-CEM leukemia 107% | MOLT-4 leukemia 90.3% | SR leukemia 102%

COc1cc2c(cc1OC)C1CCN3C(=O)CCC3N1CC2 (stereo unspecified)
inactive: HT29 colon 109% | SNB-75 CNS 105% | SNB-19 CNS 111% | U251 CNS 112% | PC-3 prostate 107% | SK-MEL-5 melanoma 113% | UACC-62 melanoma 97% | SK-MEL-28 melanoma 110% | SK-MEL-2 melanoma 119% | EKVX NSCLC 114% | SN12C renal 109% | UO-31 renal 99.7% | TK-10 renal 104% | ACHN renal 102% | CAKI-1 renal 115% | A498 renal 104% | CCRF-CEM leukemia 102% | MOLT-4 leukemia 97.3% | SR leukemia 95.8%

Nc1nonc1-c1nc2ccccc2n1CC(=O)Nc1ccc2c(c1)COC2=O
inactive: HT29 colon 85.1% | SNB-75 CNS 36.5% | SNB-19 CNS 87.6% | U251 CNS 94.4% | PC-3 prostate 80% | SK-MEL-5 melanoma 77.8% | UACC-62 melanoma 72.9% | LOX IMVI melanoma 73.2% | SK-MEL-2 melanoma 89.4% | SN12C renal 92.2% | UO-31 renal 60.6% | TK-10 renal 94.7% | ACHN renal 92.2% | CAKI-1 renal 74.5% | A498 renal 63.7% | MOLT-4 leukemia 101%

COC1CC2CCC(C)C(O)(O2)C(=O)C(=O)N2CCCCC2C(=O)OC(C(C)CC2CCC(O)C(OC)C2)CC(=O)C(C)C=C(C)C(O)C(OC)C(=O)C(C)CC(C)/C=C/C=C/C=C1C (stereo unspecified)
inactive: HT29 colon 43.7% | SNB-75 CNS 13.5% | SNB-19 CNS 38.1% | U251 CNS 35.8% | PC-3 prostate 31.3% | UACC-62 melanoma 36.5% | LOX IMVI melanoma 39% | SK-MEL-28 melanoma 54.1% | SK-MEL-2 melanoma 35.9% | EKVX NSCLC 30.3% | SN12C renal 48.2% | UO-31 renal 21.5% | TK-10 renal 49.7% | ACHN renal 40.3% | CAKI-1 renal 49% | CCRF-CEM leukemia 37.9% | MOLT-4 leukemia 21.4%
active: A498 renal -5.92%

CO[C@H]1/C=C/O[C@@]2(C)Oc3c(C)c(O)c4c(O)c(c(/C=N/N5CCN(C)CC5)c(O)c4c3C2=O)NC(=O)/C(C)=C\C=C\C(C)[C@H](O)[C@@H](C)[C@@H](O)[C@@H](C)[C@@H](OC(C)=O)[C@@H]1C (stereo partly specified)
inactive: HT29 colon 107% | SNB-75 CNS 88.7% | SNB-19 CNS 101% | U251 CNS 96.9% | PC-3 prostate 94% | SK-MEL-5 melanoma 90.6% | LOX IMVI melanoma 93.8% | SK-MEL-28 melanoma 101% | SK-MEL-2 melanoma 113% | EKVX NSCLC 91.7% | SN12C renal 105% | UO-31 renal 88% | ACHN renal 82.1% | CAKI-1 renal 90.4% | A498 renal 103% | CCRF-CEM leukemia 101% | MOLT-4 leukemia 102% | SR leukemia 105%
